Source: PubChem BioAssay AID687001 (Broad Institute, 2013)
Potency and affinity values are given separately. Active and inactive are the calls of the source.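 How the source made its calls: active means signal-lowering compounds whose fitted half-maximal concentration is at or below twice the top tested dose in every run; inconclusive means runs disagree, flat 30 to 70% inhibition, or poor curve fit; inactive means the rest.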

Biological target: Protein S100-A4 (Homo sapiens) (UniProt P26447)
Assay: human S100A4 peptide interaction inhibition curves – biochemical, fluorescence polarization, cherry-picked hits, dose response (AID 687001);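 further: 0% = DMSO neutral control wells and -100% = TFP positive control wells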
Details: FP, S100A4/TAMRA-myosin IIA peptide binding; series mostly up to 11 µM; activity change, negative = inhibition: at the top concentration

Sequence of Protein S100-A4 (Homo sapiens) (P26447 whole entry, looked up): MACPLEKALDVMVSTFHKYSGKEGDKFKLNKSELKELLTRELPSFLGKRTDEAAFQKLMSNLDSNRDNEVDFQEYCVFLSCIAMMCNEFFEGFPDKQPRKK

| SMILES | activity change, negative = inhibition |
| --- | --- |
| CC(=O)Nc1ccc(S(=O)(=O)c2ccc([N+](=O)[O-])cc2)cc1 | -4.99% (inactive) |
| CCOC(=O)C1CCCN(C(=O)c2cc(S(=O)(=O)N3CCCCCC3)ccc2OC)C1 (centres undefined) | -5.58% (inactive) |
| COc1ccc(NC(=O)N(C)C[C@@H]2Oc3ncc(C#CC(C)(C)O)cc3C(=O)N([C@H](C)CO)C[C@@H]2C)cc1 | -0.198% (inactive) |
| Cc1ccc(S(C)(=O)=O)cc1C(=O)OCC(=O)N(Cc1ccccc1)Cc1ccccc1 | -0.758% (inactive) |
| COc1ccc2c(c1)C=CC1(O2)N(CCO)c2ccccc2C1(C)C (centres undefined) | 112% (inactive) |
| O=C(CN1C(=O)NC2(CCCCCCC2)C1=O)Nc1c(Cl)cccc1Cl | -3.09% (inactive) |
| Nn1c(SCc2ccccc2F)nnc1-c1cccnc1 | -0.717% (inactive) |
| COc1ccc(Cl)cc1S(=O)(=O)n1ccnc1 | -1.32% (inactive) |
| Cc1cnc(C(=O)OCC(=O)c2ccccc2)cn1 | 9.27% (inactive) |
| CCc1ccc(C(=O)COC(=O)c2ccco2)cc1 | -1.4% (inactive) |
| COc1ccc(C(=O)N(C)C2(C)CCS(=O)(=O)C2)cc1OC (centres undefined) | 10.1% (inactive) |
| Cc1ccc(CNc2cnccn2)s1 | 1.38% (inactive) |
| O=C(Cn1cc(COc2ccc3ccc(=O)oc3c2)nn1)c1ccc(O)cc1 | -1.67% (inactive) |
| CCOC(=O)C1=C(C)N(C)C(=O)NC1c1cccc2ccccc12 (centres undefined) | 13.3% (inactive) |
| O=C(Nc1nnc([C@H]2C[C@H](O)[C@@H](CO)O2)s1)c1cccc(Oc2ccccc2)c1 | 8.33% (inactive) |
| CCOC(=O)N1CCN(Cc2nc3cc([N+](=O)[O-])ccc3n2C)CC1 | -1.02% (inactive) |
| CC(=O)N1[C@H](C(=O)N[C@H](C)c2ccccc2)[C@@H](CO)[C@@H]2Cn3c(cccc3=O)[C@@H]21 | -1.68% (inactive) |
| COc1cccc(NC(=O)N[C@@H]2C=C[C@@H](CC(=O)N3CCN(C)CC3)O[C@@H]2CO)c1 | -4.96% (inactive) |
| COc1ccc(Cl)cc1-c1cc(C(=O)N[C@H](C)c2ccccc2)[nH]n1 | -1.95% (inactive) |
| CC(C)CC(=O)Nc1c2c(nn1-c1ccc(F)cc1)CS(=O)C2 (centres undefined) | 1.47% (inactive) |

| SMILES | activity change, negative = inhibition |
| --- | --- |
| CN(C)C(=O)c1cccc(-c2ccc3c(c2)[C@H]2[C@H](CCN2C(=O)C2CC2)[C@@H](CO)N3)c1 | 2.78% (inactive) |
| CO[C@H]1CN(C)C(=O)c2cc(NC(C)=O)ccc2OC[C@H](C)N(Cc2ccccn2)C[C@H]1C | -0.609% (inactive) |
| CCn1nc(C(=O)Nc2cc(Cl)ccc2-n2cncn2)c2ccccc2c1=O | 4.26% (inactive) |
| Cc1ccc2c(c1)C(c1ccccc1)N(C(=O)c1ccccc1[N+](=O)[O-])CC(=O)N2 (centres undefined) | -1.9% (inactive) |
| CCCNC(=O)N1C[C@H](O)COC[C@@H]2O[C@H](CC(=O)N[C@H]3CCN(Cc4ccccc4)C3)CC[C@H]21 | 1.92% (inactive) |
| CC(C)n1c(CNC(=O)c2ccccc2F)nnc1SCC(=O)c1ccc(F)cc1 | 28% (inactive) |
| CC(C)[C@H](NC(=O)N1CCn2c1nc1ccccc12)C(=O)NCc1ccccc1Cl | 5.14% (inactive) |
| COc1ccc(C2/C=C\CN(S(=O)(=O)c3cccc4cccnc34)CC(=O)N2Cc2ccc(F)cc2)cc1 (centres undefined) | -1.77% (inactive) |
| CCCCn1c(N)c(N(CC(C)C)C(=O)COc2cc(C)ccc2Cl)c(=O)[nH]c1=O | 0.449% (inactive) |
| Cc1cc2c(cc1S(=O)(=O)N1CCN(c3cccc(C)c3C)CC1)OCCN2C | -3.16% (inactive) |
| CN1C(C(=O)Nc2ccc(OC(F)(F)F)cc2)=CC(c2ccco2)=NS1(=O)=O | -0.849% (inactive) |
| C[C@@H]1CN([C@@H](C)CO)C(=O)c2cc(NC(=O)C3CC3)ccc2O[C@@H]1CN(C)Cc1ccc(Cl)c(Cl)c1 | -3.49% (inactive) |
| COc1ccc(C=O)cc1COc1ccc2c(c1)OCO2 | -4.28% (inactive) |
| O=C(CC(F)(F)F)N1C[C@@H]2[C@H](c3ccccc31)[C@@H](CO)N2CC1CCOCC1 | 3.09% (inactive) |
| COc1ccc(S(=O)(=O)Nc2cccc3c2O[C@@H](CN(C)S(=O)(=O)c2c(C)noc2C)[C@H](C)CN([C@@H](C)CO)C3=O)cc1 | 1.14% (inactive) |
| CCCC(=O)Nc1ccc2c(c1)OC[C@@H](C)N(C(=O)c1cnccn1)C[C@@H](C)[C@H](OC)CN(C)C2=O | 4.36% (inactive) |
| CC(NC(=O)c1ccccc1F)c1nnc(SCC(=O)Nc2nnc(C3CC3)s2)n1C (centres undefined) | 9.61% (inactive) |
| CC(C)c1ccc(/C=C(\NC(=O)c2ccccc2)C(=O)NCCCn2ccnc2)cc1 | -3.44% (inactive) |
| Cn1c(=O)oc2cc(S(=O)(=O)NCc3ccc(Cl)cc3)ccc21 | -0.477% (inactive) |
